Reference: the supplement of paper PMC7411054
Counter-ions that a name gives are not always drawn.

Assays:
Assay in all cases: phenotypically active (imaging signature differs from DMSO and reproducible) at any of 0.3-9 uM (binary (1 = active, 0 = inactive)); higher = active
Settings in all cases: treatment time: 24 h
[1] = tested on: A549-ACTB-RAB5A
Outline: (§1)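 After 24 h at 0.3, 1, 3 or 9 µM, with four wells per treatment, fifteen gene-edited A549, HepG2 and WPMY1 reporter lines carrying BFP, GFP and RFP/FusionRed were imaged live. Each well's live-cell features were expressed relative to solvent control wells. Deviation required ≥3 of 4 wells past the 95th percentile of control Euclidean distances, and reproducibility a median replicate Pearson correlation over the 95th percentile of non-replicates. Phenotypic activity rested on both.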

[2] = tested on: A549-CANX-COX4
Outline: as §1

[3] = tested on: A549-GM130-SQSTM1
Outline: as §1

[4] = tested on: A549-TP53BP1-CLTA
Outline: as §1

[5] = tested on: A549-TUBA1B-RELA
Outline: as §1

[6] = tested on: HepG2-ACTB-RAB5A
Outline: as §1

[7] = tested on: HepG2-CANX-COX4
Outline: as §1

[8] = tested on: HepG2-GM130-SQSTM1
Outline: as §1

[9] = tested on: HepG2-TP53BP1-CLTA
Outline: as §1

[10] = tested on: HepG2-TUBA1B-RELA
Outline: as §1

[11] = tested on: WPMY1-ACTB-RAB5A
Outline: as §1

[12] = tested on: WPMY1-CANX-COX4
Outline: as §1

[13] = tested on: WPMY1-GM130-SQSTM1
Outline: as §1

[14] = tested on: WPMY1-TP53BP1-CLTA
Outline: as §1

[15] = tested on: WPMY1-TUBA1B-RELA
Outline: as §1

Measured: phenotypically active

N#CC(O[C@@H]1O[C@H](CO[C@@H]2O[C@H](CO)[C@@H](O)[C@H](O)[C@H]2O)[C@@H](O)[C@H](O)[C@H]1O)c1ccccc1 (stereo not given in full) [Amygdalin]
inactive: [1] 0 | [2] 0 | [3] 0 | [4] 0 | [5] 0 | [6] 0 | [7] 0 | [8] 0 | [9] 0 | [10] 0 | [11] 0 | [12] 0 | [13] 0 | [14] 0 | [15] 0

CC[C@H]1C[N@@]2CC[C@H]1C[C@H]2[C@@H](O)c1ccnc2ccc(O)cc12 [Hydrocupreine]
inactive: [1] 0 | [2] 0 | [3] 0 | [4] 0 | [5] 0 | [6] 0 | [7] 0 | [8] 0 | [9] 0 | [10] 0 | [11] 0 | [12] 0 | [13] 0 | [14] 0 | [15] 0

COc1ccc2c3c1O[C@H]1C(=O)CC[C@H]4[C@@H](C2)N(C)CC[C@]314 [hydrocodone]
inactive: [1] 0 | [2] 0 | [3] 0 | [4] 0 | [5] 0 | [6] 0 | [7] 0 | [8] 0 | [9] 0 | [10] 0 | [11] 0 | [12] 0 | [13] 0 | [14] 0 | [15] 0

CC(=O)O[C@H]1C[C@@H]2CC[C@@H]3[C@H](CC[C@@]4(C)[C@H]3C[C@H]([N+]3(C)CCCCC3)[C@@H]4OC(C)=O)[C@@]2(C)C[C@@H]1[N+]1(C)CCCCC1 [pancuronium]
inactive: [1] 0 | [2] 0 | [3] 0 | [4] 0 | [5] 0 | [6] 0 | [7] 0 | [8] 0 | [9] 0 | [10] 0 | [11] 0 | [12] 0 | [13] 0 | [14] 0 | [15] 0

C[C@]12COC(=O)C[C@@H]1CC[C@@H]1[C@@H]2CC[C@@]2(C)[C@H]1CC[C@]2(C)O [oxandrolone]
inactive: [1] 0 | [2] 0 | [3] 0 | [4] 0 | [5] 0 | [6] 0 | [7] 0 | [8] 0 | [9] 0 | [10] 0 | [11] 0 | [12] 0 | [13] 0 | [14] 0 | [15] 0

C[N+]1([O-])[C@@H]2C[C@@H](OC(=O)[C@H](CO)c3ccccc3)C[C@H]1[C@@H]1O[C@@H]12 (stereo not given in full) [Genoscopolamine HBr]
inactive: [1] 0 | [2] 0 | [3] 0 | [4] 0 | [5] 0 | [6] 0 | [7] 0 | [8] 0 | [9] 0 | [10] 0 | [11] 0 | [12] 0 | [13] 0 | [14] 0 | [15] 0

O=C1CN=C(c2ccccc2)c2cc(Cl)ccc2N1CC(F)(F)F [halazepam]
inactive: [1] 0 | [2] 0 | [3] 0 | [4] 0 | [5] 0 | [6] 0 | [7] 0 | [8] 0 | [9] 0 | [10] 0 | [11] 0 | [12] 0 | [13] 0 | [14] 0 | [15] 0

COc1ccc2c(c1)[C@]13CCCC[C@@H]1[C@H](C2)N(C)CC3 [dextromethorphan]
inactive: [1] 0 | [2] 0 | [3] 0 | [4] 0 | [5] 0 | [6] 0 | [7] 0 | [8] 0 | [9] 0 | [10] 0 | [11] 0 | [12] 0 | [13] 0 | [14] 0 | [15] 0

COc1cc(C(=O)O[C@H]2C[C@H]3CC[C@@H](C2)N3C)ccc1O [Fillalbin]
inactive: [1] 0 | [2] 0 | [3] 0 | [4] 0 | [5] 0 | [6] 0 | [7] 0 | [8] 0 | [9] 0 | [10] 0 | [11] 0 | [12] 0 | [13] 0 | [14] 0 | [15] 0

Cc1nnc2n1-c1ccc(Cl)cc1C(c1ccccc1)=NC2 [alprazolam]
inactive: [1] 0 | [2] 0 | [3] 0 | [4] 0 | [5] 0 | [6] 0 | [7] 0 | [8] 0 | [9] 0 | [10] 0 | [11] 0 | [12] 0 | [13] 0 | [14] 0 | [15] 0

COC1=CC(=O)O[C@@H](/C=C/c2ccccc2)C1 [Kawain]
inactive: [1] 0 | [2] 0 | [3] 0 | [4] 0 | [5] 0 | [6] 0 | [7] 0 | [8] 0 | [9] 0 | [10] 0 | [11] 0 | [12] 0 | [13] 0 | [14] 0 | [15] 0

C[C@H]1CCC2(NC1)O[C@H]1C[C@H]3[C@@H]4CC[C@H]5C[C@@H](O[C@@H]6O[C@H](CO)[C@H](O[C@@H]7O[C@H](CO)[C@@H](O)[C@H](O[C@@H]8OC[C@@H](O)[C@H](O)[C@H]8O)[C@H]7O[C@@H]7O[C@H](CO)[C@@H](O)[C@H](O)[C@H]7O)[C@H](O)[C@H]6O)CC[C@]5(C)[C@H]4CC[C@]3(C)[C@H]1[C@@H]2C (stereo not given in full) [Tomatine]
inactive: [1] 0 | [2] 0 | [3] 0 | [4] 0 | [5] 0 | [6] 0 | [7] 0 | [8] 0 | [9] 0 | [10] 0 | [11] 0 | [12] 0 | [13] 0 | [14] 0 | [15] 0

COc1ccc2c(c1OC)C(=O)O[C@@H]2[C@H]1c2cc3c(cc2CCN1C)OCO3 [Hydrastine]
inactive: [1] 0 | [2] 0 | [3] 0 | [4] 0 | [5] 0 | [6] 0 | [7] 0 | [8] 0 | [9] 0 | [10] 0 | [11] 0 | [12] 0 | [13] 0 | [14] 0 | [15] 0

C[C@@H]1CN([C@H]2CC[C@](C#N)(c3ccc(F)cc3)CC2)CC[C@]1(C(=O)O)c1ccccc1 [levocabastine]
inactive: [1] 0 | [2] 0 | [3] 0 | [4] 0 | [5] 0 | [6] 0 | [7] 0 | [8] 0 | [9] 0 | [10] 0 | [11] 0 | [12] 0 | [13] 0 | [14] 0 | [15] 0

CCCCCCCCCC(=O)O[C@H]1CC[C@H]2[C@@H]3CCC4=CC(=O)CC[C@@H]4[C@H]3CC[C@]12C [nandrolone-decanoate]
inactive: [1] 0 | [2] 0 | [3] 0 | [4] 0 | [5] 0 | [6] 0 | [7] 0 | [8] 0 | [9] 0 | [10] 0 | [11] 0 | [12] 0 | [13] 0 | [14] 0 | [15] 0

O=P1(NCCCl)OCCCN1CCCl (stereo not given) [ifosfamide]
inactive: [1] 0 | [2] 0 | [3] 0 | [4] 0 | [5] 0 | [6] 0 | [7] 0 | [8] 0 | [9] 0 | [10] 0 | [11] 0 | [12] 0 | [13] 0 | [14] 0 | [15] 0

Clc1ccc2c(c1)C(c1ccccc1)=NCc1nncn1-2 [estazolam]
inactive: [1] 0 | [2] 0 | [3] 0 | [4] 0 | [5] 0 | [6] 0 | [7] 0 | [8] 0 | [9] 0 | [10] 0 | [11] 0 | [12] 0 | [13] 0 | [14] 0 | [15] 0

CCN(CC)C(C)C(=O)c1ccccc1 (stereo not given) [amfepramone]
inactive: [1] 0 | [2] 0 | [3] 0 | [4] 0 | [5] 0 | [6] 0 | [7] 0 | [8] 0 | [9] 0 | [10] 0 | [11] 0 | [12] 0 | [13] 0 | [14] 0 | [15] 0

CCOc1cc(C=O)ccc1O [Ethylvanilline]
inactive: [1] 0 | [2] 0 | [3] 0 | [4] 0 | [5] 0 | [6] 0 | [7] 0 | [8] 0 | [9] 0 | [10] 0 | [11] 0 | [12] 0 | [13] 0 | [14] 0 | [15] 0

CC1=CC(=O)C2=C(C)C[C@H](O)[C@@H]3[C@H](OC(=O)[C@H]3C)[C@@H]12 [Austricine hydrate]
inactive: [1] 0 | [2] 0 | [3] 0 | [4] 0 | [5] 0 | [6] 0 | [7] 0 | [8] 0 | [9] 0 | [10] 0 | [11] 0 | [12] 0 | [13] 0 | [14] 0 | [15] 0

CCN(C)C(=O)Oc1cccc([C@H](C)N(C)C)c1 [rivastigmine]
inactive: [1] 0 | [2] 0 | [3] 0 | [4] 0 | [5] 0 | [6] 0 | [7] 0 | [8] 0 | [9] 0 | [10] 0 | [11] 0 | [12] 0 | [13] 0 | [14] 0 | [15] 0

COc1ccc(C(=O)OC2C[C@H]3CC[C@H](C2)N3C)cc1OC (stereo not given in full) [Convolamine hydrochloride]
inactive: [1] 0 | [2] 0 | [3] 0 | [4] 0 | [5] 0 | [6] 0 | [7] 0 | [8] 0 | [9] 0 | [10] 0 | [11] 0 | [12] 0 | [13] 0 | [14] 0 | [15] 0

O=C(O)CC[N+](=O)[O-] [3-Nitropropionic acid]
inactive: [1] 0 | [2] 0 | [3] 0 | [4] 0 | [5] 0 | [6] 0 | [7] 0 | [8] 0 | [9] 0 | [10] 0 | [11] 0 | [12] 0 | [13] 0 | [14] 0 | [15] 0
